A selection: hits, their analogues and other compounds. The true share with any hit is near 18%.
IL-1B inflam inh = inflammasome signaling inhibition, IL-1 beta readout | 4.7% of 360,000 active | activity change, % at 57.5 µM | AID 743279 | THP-1 LPS/ATP IL-1B secretion, AlphaLISA, 16 h; active compounds read low; in the data active means activity change below about -50%; inconclusive means mostly about -30% to -49%
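Secreted IL-1B measured by AlphaLISA bead assay after 16 h compound exposure of THP-1 cells; compounds (final up to 57.5 uM) added 1 h before LPS (250 ng/mL) and ATP (1.25 mM) stimulation; lower signal means less secretion.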
TDP1 cell noCPT = qHTS for Inhibitors of human tyrosyl-DNA phosphodiesterase 1 (TDP1): qHTS in cells in absence of CPT; DT40 Tdp1-/- hTDP1 cells, no CPT, ATP luminescence, 48 h; Potency, µM (highest dose often 46.2 µM), without a hit: at the top dose activity change, negative = growth inhibition, usual class: inhibitors; 15% of 420,000 active; AID 686978, 2013; further: potency means the concentration at half of the fitted maximal effect; nearly all actives have a fitted effect of over 55% in size
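Seeded 400 DT40-hTDP1 cells/well (vehicle DMSO, no 20 nM CPT); pinned compounds; ≥48 hr at 37 °C; CellTiter-Glo luminescence as viability measure.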
CtBP-E1A blk = inhibitors of CtBP/E1A interaction; AlphaScreen GST-E1A/His-CtBP binding, 1536-well; active compounds read low; activity change, % (concentration not given with the values); 0.49% of 340,000 active; in the data active means activity change below about -65%; inconclusive means mostly about -30% to -63%
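AlphaScreen with 125 nM GST-E1A and 125 nM His-CtBP (5X stocks) in Tris pH 8.0, 300 mM NaCl, BSA, Tween 20, TCEP. Compounds preincubated 2 h at 37 deg C, then glutathione donor/nickel acceptor beads added for 1 h at 37 deg C in dark.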
DT40 TDP1 CPT = DT40-hTDP1 cell growth loss with CPT. 12% of 420,000 active. chicken DT40 Tdp1-/-;hTDP1 cells + 20 nM CPT, ATP luminescence, 48 h. AID 686979. Potency, µM (series often up to 46.2 µM), for inactives: at the top dose activity change, negative = growth inhibition, usual class: inhibitors; further: potency means the concentration at half of the fitted maximal effect; nearly all actives have a fitted effect of over 55% in size
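Chicken DT40 Tdp1-/- cells stably complemented with human TDP1 were seeded at 400 cells/well in medium containing 20 nM camptothecin, exposed to pin-transferred compounds, and grown at 37 °C for at least 48 hr. Viability was read as ATP luminescence.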
TDP1 block = blocks human tyrosyl-DNA phosphodiesterase 1; recombinant TDP1, AlphaScreen DNA substrate cleavage; Potency, µM (doses to about 130 µM), for the others: at the highest dose activity change, negative = inhibition, hits mostly inhibitors; Q9NUW8; AID 485290; 0.28% of 350,000 active; further: potency means the concentration at half of the fitted maximal effect; nearly all actives have a fitted effect of over 40% in size
Target sequence (Q9NUW8 whole entry, looked up): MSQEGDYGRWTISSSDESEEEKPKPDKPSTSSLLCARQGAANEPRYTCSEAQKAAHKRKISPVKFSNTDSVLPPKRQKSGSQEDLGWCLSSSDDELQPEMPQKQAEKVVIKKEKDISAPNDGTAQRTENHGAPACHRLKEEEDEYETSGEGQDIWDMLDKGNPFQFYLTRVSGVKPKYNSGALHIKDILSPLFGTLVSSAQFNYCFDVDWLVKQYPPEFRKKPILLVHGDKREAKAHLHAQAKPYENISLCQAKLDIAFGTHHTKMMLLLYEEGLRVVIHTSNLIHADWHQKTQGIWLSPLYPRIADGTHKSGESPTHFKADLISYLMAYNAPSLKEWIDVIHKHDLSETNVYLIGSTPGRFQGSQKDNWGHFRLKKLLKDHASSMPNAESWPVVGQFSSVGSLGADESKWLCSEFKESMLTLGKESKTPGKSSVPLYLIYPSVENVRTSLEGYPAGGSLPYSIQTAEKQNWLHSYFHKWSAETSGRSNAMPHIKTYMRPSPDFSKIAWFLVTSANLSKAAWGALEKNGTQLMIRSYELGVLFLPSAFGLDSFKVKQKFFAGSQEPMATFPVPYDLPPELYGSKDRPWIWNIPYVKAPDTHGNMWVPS
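Here, a 5' biotin and 3' phosphotyrosine-FITC DNA oligonucleotide reports Tdp1 activity: intact substrate bridges AlphaScreen beads, while cleavage leaves a 3' phosphate and drops signal. All incubations at room temperature.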
Six1-Eya2 blk = blocks human Six1 binding to Eya2; Q15475+O00167; AlphaScreen GST-Six1/His-Eya2 binding, biochemical; active compounds read low; activity change, % (concentration not given with the values); 0.56% of 360,000 active; AID 651725; in the data active means activity change below about -65%; inconclusive means mostly about -30% to -63%
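AlphaScreen luminescence read after one hour at 37 °C in darkness. Pin-transferred compounds met GST-Six1 and His-Eya2 protein (5X stock 250 nM/500 nM) plus glutathione donor and Ni-chelate acceptor beads (5X, 50 ug/mL).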
* hit, by the source's call; u = inconclusive; x = no result shown; ! = not confirmed by another sample; [ ] = another dose, or the depositor's remark. Unless noted, the call rests on the fitted dose curve; in most records, active means well fitted curve in the direction sought with a large enough effect; inconclusive means small, poorly fitted or top-dose-only effect, or another doubt; inactive means no such curve, though single readings can be large; an effect the other way counts as inactive or inconclusive. On the % scale 0 is the no-effect control and ±100 the full control effect.

SMILES	IL-1B inflam inh	TDP1 cell noCPT	CtBP-E1A blk	DT40 TDP1 CPT	TDP1 block	Six1-Eya2 blk
O=C(NCC(c1cccnc1)N1CCN(c2ccc(F)cc2)CC1)Oc1ccccc1 (centres undefined)	u	u	10	u	8%	-5
CN1C(=O)N(C)C(=O)C2(Cc3cc([N+](=O)[O-])ccc3N(C)C2c2ccccc2)C1=O (centres undefined)	4	u	9	u	4%	10
CCCCn1c(N)c(C(=O)OCCOC)c2nc3ccccc3nc21	x	-26%	-6	3%	x	0
O=c1c2ccccc2nc(-c2ccccc2Cl)n1-c1cccc(O)c1	-19	u	-1	21µM*	x	-2
COc1ccc(CN2C(=O)NC(=O)/C(=C\c3cc(OC)c(OC)c(OC)c3)C2=O)cc1	-16	u	-12	18µM*	5%	-8
COP(=O)(OC)c1nc(-c2ccc([N+](=O)[O-])cc2)oc1N1CCCCC1	-11	21µM*	x	u	x	-9
CC/C=C\C/C=C\C/C=C\C/C=C\C/C=C\CCCC(=O)NCCc1ccc(O)c(O)c1	x	x	x	x	-3%	x
COc1cccc(-n2c(/C=C/c3ccc(O)c(O)c3)nc3ccccc3c2=O)c1	u	u	-8	18%	-6%	7
NCCc1ccccc1	16	-5%	6	-13%	1%	1
Cn1c(O)c(/C=C2\C=c3ccccc3=NC2=O)c(=O)n(C)c1=O	39	18%	3	u	x	-1
NC(CCc1ccccc1)c1csc(NC(=O)Nc2ccccc2Oc2ccccc2)n1 (centres undefined)	-79*	6.5µM*	-4	6.5µM*	x	-5
O=C(CCN1CC1)OCCOC(=O)CCN1CC1	-3	4.6µM*	7	5.2µM*	x	-5
CN1CC[C@@]2(CCCN(C(=O)c3ccncc3)C2)C1	x	-15%	x	-6%	x	x
CCOC(=O)[C@]12Cc3c(cc(OC)c(OC)c3OC)[C@H]1N(C)C(=O)c1cc(OC)ccc12	-74*	9.2µM*	-1	10µM*	x	0
CCCCn1nnnc1C(c1ccc(OC)cc1)N1CCC2(CC1)C(=O)NCN2c1ccccc1 (centres undefined)	-13	u	u	18µM*	x	1
CC1CC[C@@]2(OC1)OC1C(O)C3C4CC[C@H]5CC(O[C@@H]6O[C@@H](CO)[C@H](OC7OC(CO)C(O)C(OC8OCC(O)C(O)[C@H]8O)[C@@H]7O[C@@H]7OC(CO)[C@H](O)[C@@H](O[C@@H]8OC(CO)C(O)C(O)C8O)C7O)C(O)C6O)C(O)C[C@]5(C)C4CC[C@]3(C)C1C2C (some centres undefined)	x	1.3µM*	x	2.3µM*	8%	x
Cc1c(Cl)cccc1NC(=O)c1oc2ccc(S(=O)(=O)N3CCC4(CC3)OCCO4)cc2c1C	x	4.1µM*	x	4.1µM*	10%	x
CCCCc1cc(=O)oc2cc(OCC(=O)N3C[C@H]4C[C@@H](C3)c3cccc(=O)n3C4)c(Cl)cc12	-12	u	-3	u	x	1
COc1ccc(N2C(=O)CS(=O)C(c3ccccc3)C2=O)cc1 (centres undefined)	20	21µM*	-9	u	3%	-15
c1ccc(N=NNc2ccccc2)cc1	x	x	x	x	25%	x
Cc1[nH]c2ccc(OC(F)(F)F)cc2c1CCNCc1cccc([N+](=O)[O-])c1	-95*	13µM*	-16	u	x	-21
Cc1cc(/C=C/c2cccc3sc(C)[n+](CCCCI)c23)ccc1N(CCCl)CCCl	x	1.6µM*	x	2µM*	x	x
COc1ccc(C[C@H]2c3cc(OC)c(OC)cc3CCN2C)cc1OC	x	x	x	x	1%[56.1 µM]	x
Cc1ccc(C(=O)c2cn(CC(=O)Nc3ccc(C(C)C)cc3)c3nc(C)ccc3c2=O)cc1	x	6.5µM*	x	6.5µM*	4%	x
COc1ccc(/C=C/C(=O)N2CC3C[C@@H](C2)Cn2c3cccc2=O)cc1OC	x	-4%[9.04 µM]	x	17%[9.04 µM]	5%	x
SMILES	IL-1B inflam inh	TDP1 cell noCPT	CtBP-E1A blk	DT40 TDP1 CPT	TDP1 block	Six1-Eya2 blk
CCOc1ccc(N2C(=O)NC(=O)/C(=C\c3ccc(N4CCOCC4)cc3C)C2=O)cc1	15	u	0	-12%	2%	18
CCBr	x	x	x	x	4%	x
O=C1NC(=O)C(=Cc2cc([N+](=O)[O-])ccc2N2CCCCC2)C(=O)N1	17	3%	2	-3%	1%	-3
O=C1OC2(c3cc(Br)c(O)cc3Oc3c2cc(Br)c(O)[c]3[Hg])c2ccccc21 (centres undefined)	x	3.6µM*	x	4.5µM*	x	x
COC(=O)C1=C(c2ccccc2OCc2ccccc2)C[C@@H]2CC[C@H]1N2C(=O)NCCOc1ccc(OC)cc1	0	u	-12	u	3%	-16
COc1ccc(NC(=O)CCc2nc(C3=CCN(Cc4cccc(Cl)c4)CC3)no2)cc1OC	x	12µM*	x	16µM*	8%	x
NC(CCP(=O)(O)O)C(=O)O (centres undefined)	x	-10%	x	u	11%[56.1 µM]	x
COC(=O)C1=C(c2ccc(F)cc2OCc2ccccc2)C[C@@H]2CC[C@H]1N2C(=O)NCc1ccc(Br)cc1	-60*	15µM*	0	u	1%	0
Cc1ccc(N2C(=O)NC(=O)/C(=C\c3ccsc3)C2=O)cc1C	x	x	x	x	3%	x
COc1ccc(NC(=O)c2ccccc2SCc2ccccc2)cc1	u	4.6µM*	12	5.2µM*	x	-18
COc1ccccc1C(=O)Nc1nnc(-c2ccc(Cl)cc2)o1	-14	u	-7	-22%	x	-13
C[C@H]1[C@@H](OC(=O)CCC(=O)O)O[C@@H]2OC3(C)CC[C@H]4[C@H](C)CC[C@@H]1[C@@]24OO3	x	0.11µM*	x	0.12µM*	x	x
CC(=O)N1CCC2(CC1)CC(=O)c1cc(OCC(=O)N3CCN(C)CC3)ccc1O2	-15	-4%	0	0%	3%	-3

Bioassay records as filed in PubChem BioAssay.
